FLuc counter – firefly luciferase modulation, counter-screen for miR-21 project; P08659; Potency, µM (series often up to 57.5 µM), for the others: top-dose activity change, negative = inhibition, actives largely listed as inhibitors; purified FLuc, Km substrates, luminescence inhibition; 360,000 compounds, 6.9% hits;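 also: plate controls were vehicle for no effect and reference inhibitor for full effect; nearly all actives have a fitted effect of over 55% in size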
Target sequence (P08659 whole entry, looked up): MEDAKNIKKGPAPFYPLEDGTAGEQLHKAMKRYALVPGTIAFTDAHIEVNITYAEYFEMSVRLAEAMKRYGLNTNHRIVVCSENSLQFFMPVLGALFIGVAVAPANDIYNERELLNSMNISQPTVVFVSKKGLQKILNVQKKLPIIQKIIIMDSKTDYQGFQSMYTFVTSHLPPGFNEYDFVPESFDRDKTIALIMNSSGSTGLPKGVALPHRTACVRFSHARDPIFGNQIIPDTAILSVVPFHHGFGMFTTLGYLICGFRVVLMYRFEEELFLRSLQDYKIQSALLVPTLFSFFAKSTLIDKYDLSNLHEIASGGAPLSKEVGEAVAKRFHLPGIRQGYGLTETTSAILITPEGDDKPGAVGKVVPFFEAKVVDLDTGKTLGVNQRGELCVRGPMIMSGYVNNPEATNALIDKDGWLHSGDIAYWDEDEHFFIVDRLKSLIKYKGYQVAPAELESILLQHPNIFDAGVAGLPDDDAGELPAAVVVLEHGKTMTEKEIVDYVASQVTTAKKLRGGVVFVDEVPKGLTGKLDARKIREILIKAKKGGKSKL
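Purified P. pyralis luciferase (10nM final) with 10uM D-luciferin and 10uM ATP (Km levels) in 50mM Tris acetate pH 7.5, 10mM Mg acetate, 0.01% Tween-20, 0.05% BSA; qHTS 6-point titration, ~60 µM downward; luminescence read.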
Rab9 promoter act – Rab9 promoter activation; Huh7 Rab9 promoter-luciferase reporter, luminescence, 24 h; Potency, µM (titrated, usually from 9.22 µM), for the others: at the highest dose activation, negative = inhibition, actives largely listed as activators; 320,000 compounds, 2.8% hits; also: % of control where 0% means no effect; nearly all actives have a fitted effect of over 60% in size
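Luciferase signal after 10 min detection reagent at ambient indicates Rab9 promoter upregulation; stably transfected Huh7 cells were treated 24 h with compound in DMSO at 37 °C, 5% CO2.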
SMN2 splice enh – increases expression of the SMN2 splice variant; HEK293 SMN2-luciferase splicing reporter, luminescence, 30-36 h; Potency, µM (series often up to 46.1 µM), for inactives: at the top dose activity change, positive = activation, hits mostly activators; 210,000 compounds, 2.8% hits; also: % of control where 0% means no effect; nearly all actives have a fitted effect of over 55% in size
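HEK293 cells carry an SMN2 minigene-luciferase reporter in which exon 7 inclusion puts luciferase in frame. Cells were seeded at 2000 cells/well, attached for 10-12 hours, then exposed to compounds for 30-36 hours at 37C before ONE-Glo luminescence.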
ELG1 genotoxic – inducers of genotoxicity in HEK293T ELG1-luciferase cells; 330,000 compounds, 1.3% hits; AID 504466; Potency, µM (top dose mostly 46 µM), for inactives: top-dose activity change, positive = activation, hits mostly activators; HEK293T ELG1-luciferase reporter, luminescence, 16 h; also: % of control where 0% means no effect; nearly all actives have a fitted effect of over 60% in size
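Genotoxicity was scored as increased ELG1-luciferase reporter signal, measured by ONE-Glo luminescence (30 min, room temperature). Compound or vehicle exposure of the HEK293T reporter cells lasted 16 hr at 37°C.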
NPC1 prom act – activates the NPC1 promoter; Potency, µM (highest dose often 9.22 µM), without a hit: at the highest dose activation, actives largely listed as activators; Huh7 NPC1 promoter luciferase reporter, 24 h; 320,000 compounds, 2.4% hits; also: % of control where 0% means no effect; nearly all actives have a fitted effect of over 60% in size
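Luminescence read-out of NPC1 promoter-driven luciferase in stably transfected Huh7 cells; compounds delivered in DMSO and left 24 h at 37C, 5% CO2, qHTS titration format.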
* hit, by the source's call; ? = inconclusive; / = no result given. In the library only some 7.4% were active in any assay of this set; here they are far more common. Calls follow the shape of the dose curve; as a rule, active = well fitted curve in the direction sought with a large enough effect; inconclusive = small, poorly fitted or top-dose-only effect, or another doubt; inactive = no such curve, though single readings can be large; an effect the other way counts as inactive or inconclusive. Potency is read from the fitted curve at half-maximal effect.

SMILES	FLuc counter	Rab9 promoter act	SMN2 splice enh	ELG1 genotoxic	NPC1 prom act
Cc1[nH]n(C(N)=S)c(=O)c1N=Nc1cccc([N+](=O)[O-])c1C	8.5µM*	2.5µM*	/	?	?
CNc1cnn(-c2ccc(C)cc2)c(=O)c1Sc1ccc(C)cc1	-1%	1%	8%	2%	0%
CCn1c(O)c(N=NC(=O)c2cccs2)c2ccccc21	17µM*	2%	1%	-9%	?
CNC(=O)c1c(Cl)cnn1-c1ccc(C)cc1	12µM*	3.2µM*	/	?	2.2µM*
COc1ccc(/C=N/NC(=O)Cc2cccs2)cc1	17µM*	?	/	?	?
Cc1c(C(=O)Nc2cnccn2)oc2ccccc12	15µM*	29%	11µM*	?	14%
Cc1nc2sc(-c3ccccc3)cc2c(=O)[nH]1	1.3µM*	0.5µM*	13µM*	0.58µM*	0.63µM*
Nc1c(N=Nc2cccc(Cl)c2)c(=O)[nH]n1-c1ccccc1	-3%	25%	21%	5%	14%
COc1ccc(-c2cccc(NS(=O)(=O)c3cccc([N+](=O)[O-])c3)c2)nn1	-15%	-3%	/	-1%	0%
Clc1ccc(N=C2SCCS2)cc1	?	27%	/	9%	27%
Oc1ccc(/C=N/Nc2nc(-c3cccnc3)nc3ccccc23)c(O)c1	4.8µM*	4%	/	-3%	-1%
Cc1cc(C(=O)N/N=C/c2ccc(Cl)c([N+](=O)[O-])c2)c(C)n1-c1ccc(F)cc1	-11%	-10%	-21%	?	-8%
COC(=O)c1c(NC(=O)Cc2cccs2)sc2c1CCC(C)C2 (configuration not stated)	17µM*	?	-1%	9%	21%
COc1ccc(-c2nc(CCl)cs2)cc1	9.5µM*	?	5%	?	18%
Cc1noc(C)c1COc1ccc(C(=O)Nc2nnc(CC(C)C)s2)cc1	-2%	-18%	/	2%	-9%
CC1CCCN(Cc2c(O)ccc3c(=O)c(-c4nc5ccccc5s4)c(N)oc23)C1 (configuration not stated)	6.7µM*	5%	-15%	5%	9%
O=C1NC(=O)/C(=C\c2ccc(OCc3cnc(Cl)s3)cc2)S1	?	-3%	15%	6%	17%
Cc1ccnc(NC(=O)COC(=O)c2ccc(F)cc2F)n1	-1%	-1%	/	-1%	0%
O=C(Nc1ncc(Cc2ccc(SC(F)F)cc2)s1)c1ccccc1	13µM*	5%	-1%	12%	-3%
CCOC(=O)N1CCN(C(=O)COC(=O)C2CCN(S(=O)(=O)c3c(C)c(C)cc(C)c3C)CC2)CC1	1%	3%	/	11%	-1%
Nc1cc(=O)[nH]c(SCc2ccc(Cl)cc2Cl)n1	1%	-26%	/	9%	-19%
Cc1cc(OCc2cc(C(=O)N(C)CCc3cnn(C)c3)no2)cc(C)c1Cl	8.5µM*	3.2µM*	/	?	2.8µM*
CC1CCCN(c2ccc3nc4ccccc4c(=O)n3n2)C1 (configuration not stated)	1.1µM*	?	1.3µM*	-12%	?
Cc1ccc(NC(=O)Nc2ccc3snnc3c2)cc1C	24µM*	/	1%	/	/
O=C(COc1ccc(Cl)cc1Cl)Nc1ccccn1	0.076µM*	0.1µM*	-13%	-11%	?
SMILES	FLuc counter	Rab9 promoter act	SMN2 splice enh	ELG1 genotoxic	NPC1 prom act
O=C(O)c1cc(-c2ccccc2)nc2ccccc12	24µM*	1%	-20%	3%	1%
O=C(CN1C(=O)c2ccccc2C1=O)Nc1ccc(-c2nc3ccccc3o2)cc1	-11%	-1%	-2%	-1%	5%
O=C(Nc1nc(COc2ccccc2)cs1)C12CC3CC(CC(C3)C1)C2	15µM*	23%	-69%	?	12%
COc1cc(OC)cc(C(=O)NCC(=O)Nc2ccc(C)c(Cl)c2)c1	-2%	-5%	/	3%	0%
CCOCc1nnc(NC(=O)c2cccc(OC)c2)s1	?	13%	?	13%	15%
CCCCN(C(=O)CSc1nnc(Nc2ccc(C)c(C)c2)s1)c1c(N)n(Cc2ccccc2)c(=O)[nH]c1=O	1.1µM*	3%	22µM*	6%	15%
Cc1cc(C)n(-c2ccc(C(=O)Nc3ccccn3)cc2)n1	6µM*	0.5µM*	1.6µM*	?	0.89µM*
CCOC(=O)N1CCN(C(=O)c2cc(COc3ccc(F)cc3F)on2)CC1	?	?	/	?	18%
O=C(Nc1ccc2c(c1)OCO2)Nc1ccc(Cl)cc1Cl	4.8µM*	?	?	?	?
N#CCC(=O)N1CC2(CC(c3cccc(NC(=O)COc4ccc(Cl)cc4)c3)=NO2)C[C@@H]1C(N)=O (some centres not stated)	15µM*	-7%	/	0%	-4%
COc1ccccc1N1C[C@@H]2C[C@@H](c3ccco3)N3CCC[C@@]23C1=O	-1%	0%	/	-2%	-20%
CC(C)OC(=O)c1cccc(-c2ccc(C=O)o2)c1	?	15%	13µM*	?	17%
Cc1ccc(C)c(N2CCN(c3c(CN4CCCC4)c(=O)oc4ccccc34)CC2)c1	-1%	/	9%	/	/
CN(CC(=O)Nc1ccc(N2CCOCC2)cc1)C(=O)CSc1ccc(F)cc1	-4%	3%	/	2%	-1%
O=C(Nc1ccccc1Cl)c1ccccc1Cl	-16%	0%	-15%	11%	0%
O=C(N=C1c2ccccc2CN1c1ccc(F)c(Cl)c1)c1cccnc1Cl	15µM*	?	11µM*	?	?
O=C(COC(=O)c1ccccc1Br)NC1CCCCCCC1	/	/	/	-1%	/
CN(Cc1ccccc1)C(=O)c1cc(-c2ccc(Br)cc2)on1	15µM*	?	?	8%	9%
Cc1c(C(=O)N2CCc3ccccc32)oc2ccccc12	0.95µM*	3.5µM*	3.5µM*	3.7µM*	?
O=C(Nc1nnc(SCc2ccccc2)s1)c1cccs1	?	21%	?	15µM*	24%
CCn1cc(Br)c(C(=O)Nc2ccc(F)cc2F)n1	?	?	/	12%	?
O=C(Nc1ccccc1)Nc1ccc(F)cc1F	12µM*	4.5µM*	?	?	?
COc1ccc(CCNc2nc3ccccc3c3nc(-c4cccc(C)c4)nn23)cc1OC	?	/	8%	/	/
COc1ccc(CCNC(=O)CSc2ccc(-c3ccccc3)nn2)cc1	3%	-3%	-1%	1%	-3%
N#Cc1ccccc1CSc1nnc(-c2ccc(Br)cc2)o1	1.2µM*	/	?	/	/
SMILES	FLuc counter	Rab9 promoter act	SMN2 splice enh	ELG1 genotoxic	NPC1 prom act
CC(NC(=O)Cn1c(=O)oc2cc(S(=O)(=O)NCc3ccccc3)ccc21)c1ccccc1 (configuration not stated)	-16%	/	-56%	/	/
CC(C)(C)c1ccc(NC(=O)CON=C(N)c2ccccc2)cc1	?	-2%	/	2%	-2%
Cc1cccc2sc(NC(=O)C3CC3)nc12	-11%	14%	/	1%	15%
Cc1cc(C(=O)COC(=O)C23CC4CC(CC(O)(C4)C2)C3)c(C)n1C	/	/	/	8.2µM*	/
C#CCSc1nnc(-c2ccc([N+](=O)[O-])cc2)o1	?	3.2µM*	20%	16%	26%
Cc1cc(C)n(/N=C/c2cc([N+](=O)[O-])ccc2O)c(=O)c1	7%	-6%	-9%	-5%	-9%
CCOC(=O)C1CCCN(C(=O)c2cc(-c3ccco3)nc3ccccc23)C1 (configuration not stated)	/	/	/	2%	/
